Measured values: the supplement of paper PMC6555819

How the values were obtained:
Test in all cases: PBM binding z-score (relative to random genomic background probes); higher = stronger binding; sequences stand for … in GC…GCGATTGACAGCGTAGAATGAAGG
[1] = test system: LXRa:RXRa (NR concentration 270 nM, RXRa partner concentration 90 nM)
Summary of the method: (§1)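 On custom Agilent 4×180K arrays, double-stranded probes with 34-nt variable regions carried direct-repeat seeds, single-nucleotide variants, half-site ablations or random human genomic background. Ligand-free nuclear receptor dimers were applied for 1 h, and binding was read with antibodies against each partner (one per run). Binding z-scores come from regression-normalized fluorescence, with the random background probes as reference.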

[2] = test system: LXRa homodimer (NR concentration 270 nM)
Summary of the method: as §1

[3] = test system: LXRb homodimer (NR concentration 270 nM)
Summary of the method: as §1

[4] = test system: PPARa:RXRa (NR concentration 270 nM, RXRa partner concentration 90 nM)
Summary of the method: as §1

[5] = test system: PPARg:RXRa (NR concentration 180 nM, RXRa partner concentration 90 nM)
Summary of the method: as §1

[6] = test system: PPARg:RXRa 270nM:90nM, anti-RXR (NR concentration 270 nM, RXRa partner concentration 90 nM)
Summary of the method: as §1

[7] = test system: PPARg:RXRa 30nM:10nM, anti-RXR (NR concentration 30 nM, RXRa partner concentration 10 nM)
Summary of the method: as §1

[8] = test system: PPARg:RXRa 90nM:30nM, anti-RXR (NR concentration 90 nM, RXRa partner concentration 30 nM)
Summary of the method: as §1

[9] = test system: PPARg:RXRa DBDmut IVT, anti-RXR (DBD mutation: RXRa K156A/R161A, NR concentration 270 nM, RXRa partner concentration 90 nM)
Summary of the method: as §1

[10] = test system: PPARg:RXRa IVT, anti-PPARg (NR concentration 270 nM, RXRa partner concentration 90 nM)
Summary of the method: as §1

[11] = test system: PPARg DBDmut:RXRa IVT, anti-PPARg (DBD mutation: PPARg1 K132A/R137A, NR concentration 270 nM, RXRa partner concentration 90 nM)
Summary of the method: as §1

[12] = test system: PPARg DBDmut IVT, anti-PPARg (DBD mutation: PPARg1 K132A/R137A, NR concentration 270 nM)
Summary of the method: as §1

[13] = test system: PPARg homodimer (NR concentration 180 nM)
Summary of the method: as §1

[14] = test system: PXR:RXRa (NR concentration 270 nM, RXRa partner concentration 90 nM)
Summary of the method: as §1

[15] = test system: PXR homodimer (NR concentration 270 nM)
Summary of the method: as §1

[16] = test system: RARa:RXR (NR concentration 270 nM, RXRa partner concentration 90 nM)
Summary of the method: as §1

[17] = test system: RARa homodimer (NR concentration 270 nM)
Summary of the method: as §1

[18] = test system: RARb:RXRa (NR concentration 270 nM, RXRa partner concentration 90 nM)
Summary of the method: as §1

[19] = test system: RARb homodimer (NR concentration 270 nM)
Summary of the method: as §1

Sequence	PBM binding z-score [1]	PBM binding z-score [2]	PBM binding z-score [3]	PBM binding z-score [4]	PBM binding z-score [5]	PBM binding z-score [6]	PBM binding z-score [7]	PBM binding z-score [8]	PBM binding z-score [9]	PBM binding z-score [10]	PBM binding z-score [11]	PBM binding z-score [12]	PBM binding z-score [13]	PBM binding z-score [14]	PBM binding z-score [15]	PBM binding z-score [16]	PBM binding z-score [17]	PBM binding z-score [18]	PBM binding z-score [19]
TAGCCTAGGTCATACAGGGGCCAGTATAGAAAGC	3.34	0.359	0.751	3.72	2.36	2.35	0.845	1.62	1.94	2.89	0.2	-0.11	1.83	2.1	-0.101	3.56	0.204	3.91	3.38
CAAACCAGGTCACAGAGGTCAAAGTCCGTGCGTA	6.8	7.74	2.6	6.49	8.73	7.69	5.28	7.12	6.56	7.43	3.56	2.74	5.78	7.23	14.2		4.25	5.41	5.56
CATACAGGGTCGGCTAGGCCAGAGTAGGGACGGC	0.0375	-0.58	-0.356	0.514	0.288	-0.0886	-0.643	-0.513	-0.787	0.00635	-0.399	-0.0958	-0.0997	-0.0911	-0.146	0.408	-0.15	1.13	0.799
AGAATGAGGTCATTAAGATCAGGGAATTGCGGTC	5.58	2.12	1.68	6.05	6.93	6.63	3.8	5.83	6.03	6.13	2.24	0.816	3.54	5.46	5.08	5.31	0.745	4.79	3.96
TTGCCAAGGTGAAAGGTCGTTGATGCACGCCTTG	3.11	-0.0355	-0.723	5.16	8.02	7.51	6.32	8.1	1.69	4.55	-0.0211	-0.745	1.54	4	-0.137	5.68	-0.379	3.06	2.56
CCTAGTTGTTCAGGAGGTCACACACCGGATATGA	4.36	3.87	1.61	4.17	2.04	2.98	1.11	1.87	0.958	2.97	1.15	0.86	3.91	4.18	2.15	4.4	2.25	3.62	4.15
ACTCGGTGGACAAAGGTCAGAGCTACGCCAGTGA	3.52	0.715	-0.512	4.25	6.18	6.42	5.2	6.63	0.195	3.04	-0.478	-0.742	2	3.37	-0.0874	4.02	0.366	3.96	4.06
AATACAGGGTAACTAGGCCAGAGTAGGTACGAAT	0.106	-0.23	-0.0777	2.01	2.82	2.44	0.877	1.88	3.4	4.67	1.24	0.826	0.854	-0.078	0.0219	-0.00374	0.0183	0.804	0.549
CAAACTAGGTCAAGGTCTAAGTCGGTTTGTGCCA	2.44	0.318	0.246	4.92	8.27	7.05	5.25	6.46	8.12	8.57	4.39	3.12	2	1.67	0.201	2.3	0.357	4.24	3.49
TCTATTAGTTGATTAGGGCAACCGAAACAGCGGA	0.552	0.193	0.613	1.05	0.303	2.14	3.65	2.63	2.02	1.84	0.572	0.488	1.34	0.609	0.491	1.03	1.33	0.953	0.738
ATCGAAAGGTCGAAGGTGCGTATACCCACCCGAA	3.22	0.0571	0.0928	4.12	3.21	3.25	1.01	2.44	-0.0152	1.39	0.552	0.658	0.794	2.17	-0.19	3.01	0.303	3.68	2.42
GCTGCGAGGTCAACTGATGGTCAGCTAAAGCTCG	5.87	1.54	1.67	6.02	6.28	6.33	2.91	5.05	3.65	4.26	0.48	-0.29	3.57	5.49	0.673	5.93	0.38		4.83
TGTCAAAGTTCAAAGGTGACGTAAGTATCCACAC	6.41	4.7	1.8	6.09	9.47	7.89	6.06	7.61	0.732	5.07	1.7	1.53	5.33	6.34	5.43		2.52	5.36	4.05
CCAACTGGGCCAAAAAGGTCATTGATGCCGATAA	4.4	3.17	0.337	4.57	3.08	4.09	1.65	3.3	4.24	3.89	-0.199	-0.68	2.84	4.6	3	4.65	1.31	3.94	4.36
CGTCAAAGGTCAGAGAGGTCAGTGAATGCCGAGT	6.59	4.99	1.76	6.13	7.66	7.15	4.06	6.28	4.14	5.36	0.83	0.0737	5.81	6.7	12.3		5.86		6.19
CGAACAAGGTCATCCAGGACAGTGAATACATTGA	5.83	1.43	1.27	5.9	6.4	6.17	2.72	5.1	4.74	5.07	3.54	2.64	3.58	5.44	7.22	5.39	2.04	5.19	4
TAGCCTAGGTCATGCGGGACAGTATAGTGTCGGC	2.99	0.386	-0.0861	3.53	2.48	2.57	0.321	1.17	1.71	3.2	0.574	0.484	1.45	1.82	-0.102	2.58	-0.0247	3.72	2.99
CCTACTGGGCCTAAGGTCATTGATTCCAATGCTC	2.93	2.32	0.209	4.53	7.98	8.17	7.15	8.08	1.25	3.86	-0.629	-0.793	2.07	3.7	1.98	3.54	0.174	3.15	3.54
CGTCCAAGGTCATAGGGGGTCAGTGAAGACAGAT	7.05	4.02	8.62		7.32	7.58	4.55	6.71	3.59	5.56	5.09	6.03	6.75	6.98	6.58	7.02	4.01	5.56	5.51
TTACCAAGGTGAACGGTCGTTGATGCACGCCTTG	0.744	-0.159	-0.974		1.77	2.8	1.17	2.35	2.31	3.55	1.13	0.904	0.997	-0.0425	-0.818	0.693	-0.752	2.03	1.31
TAGCCTAGTTCATTCAGGGGCCAGTATAGAAAGC	0.593	0.155	0.584		0.203	0.273	-0.157	0.0192	1.65	1.45	-0.019	0.583	0.283	1.29	0.885	0.991	-0.411	1.72	1.64
CGAACTAGGTCATTGACAGGACAGTGGATAGTAA	2.74	0.471	0.232		7.3	6.07	3.68	5.3	8.44	7.98	2.72	1.77	1.39	1.52	0.501	2.02	-0.303	3.53	2.83
TCTCGGAGGACACTAAAGGTCAGAGCTCGACATC	5.15	5.33	0.134		1.47	2.94	2.78	2.97	1.65	1.59	-0.114	-0.191	2.43	3.8	0.66	4.14	0.456	3.84	4.7
CCTGCGAGGTCATGGTCAGCTAATCTACAGTATG	5.55	1.41	0.772		5.93	5.94	2.34	4.57	3.79	4.21	2.09	1.64	4.94	5.39	1.06	5.88	1.08	5.01	4.02
TAGCCGAGGTCATTCAGGGGCCAGTATAGAAAGC	6.28	2.47	2.89		6.14	5.81	2.43	4.55	1.75	3.9	1.06	1.57	4.27	5.92	2.27	6.51	0.64	5.27	4.49
CGAACAAGGTCACCAGGACAGTGAAGAGGTTGGA	5.26	0.443	0.736	6.12	7.8	7.38	3.87	6.13	5.38	6.18		1.95	4.85	4.68	1.1	5.71	3.06	5.3	4.07
AGTCAAACTTCAGGACGAGGTAACGTAAAGCACG	-0.137	-0.0988	-0.504		0.919	-0.132	0.281	-0.00758	-0.522	0.278	0.625	0.0207	0.24	-0.409	-0.112	0.165	0.202	0.545	0.304
ATATGTAGGTTAGCTGGGGTCATTCACACTAGGC	5.86	3.53	1.66		5.47	5.14	2.95	4.69	6.87	6.11	2.75	2.29	3.1	6.36	4.2	5.41	1.89	2.85	3.87
TAGCCTAGGTCACATCGGGCCAGTATACGCTATA	3.44	0.038	0.0362		2.64	2.61	0.683	1.59	2.1	3.51	0.246	-0.263	0.979	2.26	-0.395	2.25	-0.254	3.84	2.63
TAGCCTAGGTCATGCGGCCCAGTATAGTGTCGGC	3.19	0.125	-0.105		2.04	2.49	0.144	1.04	1.17	2.78	-0.45	-0.404	0.605	1.27	-0.926	2.1	-0.495	3.72	2.78
